Screening results as filed in PubChem BioAssay.
Only a selection was taken, and hits are over-represented in it overall.
Pf Dd2 growth: Plasmodium falciparum Dd2 growth inhibition | AID 1347417 | 120,000 compounds, 4.3% hits | P. falciparum Dd2 growth, SYBR Green, 72 h | Potency, µM (doses to about 28.9 µM), for inactives: top-dose activity, negative = inhibition, most hits filed as inhibitors; active = well fitted inhibition curve with a large enough effect;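 note: plate controls were DMSO vehicle for no effect and reference drug for full effect; nearly all actives have a fitted effect of over 65% in size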
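Readout: SYBR Green fluorescence, 485 nm excitation, 535 nm emission, after ~16 h lysis at 37C. Before that, Dd2-infected red cells (2.5% hematocrit) grew 72 h with compound, 29 uM top final concentration.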
Numbers without * were called inactive; [ ] = remark or other dose. Potency is the fitted concentration of half-maximal effect.

How did CCCNC(=O)N1CCC(Oc2ncccc2C(=O)N(C)C)C1 (stereo not drawn) do in these assays?
Pf Dd2 growth: inactive

Results for O=C(NCc1nnc2cc(-c3nc(C4CC4)no3)ccn12)C1CCCCC1 ?
Pf Dd2 growth: inactive

How did Cc1cc(C)c2oc(-c3cccc(NC(=O)c4ccc(Br)o4)c3)nc2c1 do in these assays?
Pf Dd2 growth: 41%

What do the screens show for `COCCN1C(=O)CC[C@]2(C(=O)NCc3ccc(F)c(Cl)c3)CCCC[C@@H]12`?
Pf Dd2 growth: -23%

What do the screens show for `COc1cc(Cl)ccc1C(=O)N1CC(F)(F)C[C@H]1c1nnc(C)o1`?
Pf Dd2 growth: inactive

Results for COc1ccc(CNC(=O)C2CCc3nc(N4CCN(C(C)=O)CC4)sc3C2)cc1 (stereo not drawn) ?
Pf Dd2 growth: inactive

How did Cc1nn2c(c1-c1ccccc1C(C)C)N(Cc1ccc(C(=O)O)cc1)CCC2 do in these assays?
Pf Dd2 growth: -10%[44.1 µM]

Results for CCc1cccc(NC(=O)Cn2c(COc3ccc(OC)cc3)nc(C)c(CCO)c2=O)c1 ?
Pf Dd2 growth: 24%

How did CCOc1ccc2c(c1)c(=O)c(S(=O)(=O)c1ccc(CC)cc1)cn2CC do in these assays?
Pf Dd2 growth: -11%

How did O=C(NC[C@H]1O[C@H](Cc2cc(COc3ccccc3)on2)CC[C@@H]1O)Nc1ccc(F)cc1 do in these assays?
Pf Dd2 growth: -20%

How did CCC1CN(C(=O)N2CCC(C(=O)NCCc3ccc(OC)cc3OC)CC2)c2cc(C)ccc2O1 (stereo not drawn) do in these assays?
Pf Dd2 growth: 5.6µM*

Results for Cc1cc(-c2ccc(C)c(S(=O)(=O)N3CCCC(C)C3)c2)on1 (stereo not drawn) ?
Pf Dd2 growth: 28%

Results for O=C(Nc1ccc([C@H]2OCC(=O)N(Cc3cccnc3)[C@@H]2CO)cc1)C1CCC1 ?
Pf Dd2 growth: inactive

How did Cc1nc(CN2CC3(CCN(C)C3)c3cc(C(=O)NCCc4ccccc4)ccc32)cs1 (stereo not drawn) do in these assays?
Pf Dd2 growth: 11µM*

Results for CN1CC(=O)N(C2CCNCC2)Cc2c(NCCOc3ccccc3)ncnc21 ?
Pf Dd2 growth: -19%

What do the screens show for `CCOc1ccc(C(=O)c2cn(Cc3cccc(OC)c3)c3cc4c(cc3c2=O)OCO4)cc1`?
Pf Dd2 growth: -27%

What do the screens show for `Cc1ccc(-n2ncc(C(=O)NCc3cccs3)c2C2CCN(C(=O)OC(C)(C)C)CC2)c(C)c1`?
Pf Dd2 growth: 11µM*

Results for CC(C)CC(=O)N1CCCCCCNC(=O)[C@@H]2CCCC[C@@H]21 ?
Pf Dd2 growth: 23%

What do the screens show for `O=C1NC(C(=O)N2CCN(Cc3ccc(F)cc3F)CC2)Cn2cccc21` (stereo not drawn)?
Pf Dd2 growth: 12%

How did Cc1ccc(CNC(=O)N2CCCC(c3nn[nH]n3)C2)cc1 (stereo not drawn) do in these assays?
Pf Dd2 growth: 18%

Results for CCOC(=O)c1sc(N2C(=O)c3oc4ccc(F)cc4c(=O)c3C2c2cccc(OC)c2)nc1C (stereo not drawn) ?
Pf Dd2 growth: -32%

Results for CCC(C)NC(=O)C1CCC(CNS(=O)(=O)c2cccc3nsnc23)CC1 (stereo not drawn) ?
Pf Dd2 growth: 0.79µM*

What do the screens show for `CS(=O)(=O)N1CCCNCCNC(=O)CC1c1ccccc1` (stereo not drawn)?
Pf Dd2 growth: inactive

How did COc1ccc(C2C(C(=O)Nc3ccccc3)=C(C)Nc3c(C(=O)Nc4ccccc4)cnn32)cc1 (stereo not drawn) do in these assays?
Pf Dd2 growth: 3.5µM*

What do the screens show for `CCc1nc2cc(N3CCC(C(=O)O)CC3)cnc2nc1CC`?
Pf Dd2 growth: inactive

What do the screens show for `CN(C(=O)Nc1ccccc1)C1CCCc2ccccc21` (stereo not drawn)?
Pf Dd2 growth: 16µM*

What do the screens show for `O=C1CSC2(C(=O)N(Cc3cccc(F)c3)c3ccccc32)N1c1cccc(C(F)(F)F)c1` (stereo not drawn)?
Pf Dd2 growth: -9%

Results for O=C(CCn1cncn1)NCc1cccnc1Oc1cccc(C(F)(F)F)c1 ?
Pf Dd2 growth: -1%

How did O=C(NC[C@H]1COCc2nc3cc(F)ccc3n21)c1ccc(Cl)cc1 do in these assays?
Pf Dd2 growth: -8%[44.1 µM]

What do the screens show for `COc1ccc(N2CCN(C(=O)c3cn(CC(C)C)c(=O)c4c3c3ccccc3n4C)CC2)cc1`?
Pf Dd2 growth: 10µM*

Results for Cc1ccc(NC(=O)Cn2c(C)cc3nc4n(c(=O)c32)CCCC4)cc1Cl ?
Pf Dd2 growth: -18%

What do the screens show for `Cc1ccc(NC(=O)c2cn(-c3ccccc3)nc2-c2ccccc2)cc1`?
Pf Dd2 growth: -28%

What do the screens show for `COc1ccccc1CN1C(=O)O[C@@H]2CN(C(=O)NC3CCCCC3)C[C@@H]21`?
Pf Dd2 growth: -2%

What do the screens show for `CC(C)C1=NOC2(CCN(Cc3cccn3C)C2)C1` (stereo not drawn)?
Pf Dd2 growth: 2%[44.1 µM]

How did Cc1c(C(=O)Nc2ccc(F)c(C(F)(F)F)c2)sc2nc(-c3ccccc3)cn12 do in these assays?
Pf Dd2 growth: 11µM*

How did Clc1ccc(-c2nnc3n2CCN(Cc2cncs2)C3)cc1 do in these assays?
Pf Dd2 growth: -4%
